Among the test systems are NCI-H23 lung; NCI-H226 lung; NCI-H322M lung; HOP-62 NSCLC; NCI-H460 lung; NCI-H522 lung; A549/ATCC NSCLC; 786-0 renal; COLO 205 colon; DU-145 prostate.
Common to all, as to assay: NCI-60 one-dose screen, 48 h (100 = growth as untreated, 0 = no growth, -100 = all killed)
Holding throughout (conditions): 10 µM

This is part of a sample that, as a whole, favours compounds with a hit. Of some 83,000 tested, about 20% had one in any assay.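 Step 1: grow cells in 96-well plates. Step 2: add test compound at a single concentration. Step 3: incubate 48 h. Step 4: record percent growth.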 Activity calls are given as the source filed them. The calls were made as follows: active = growth percent below 10; inactive = the rest.

For the compound `O=C1c2ccc3c4c(ccc(c24)C(=O)N1CCNCc1ccccc1)C(=O)N(CCNCc1ccccc1)C3=O`, the growth is -49.4% (active) with NCI-H23 lung; 115% (inactive) in the experiment on NCI-H226 lung; -43% (active) in the experiment on NCI-H322M lung; 95.6% (inactive) in the experiment on HOP-62 NSCLC; -26.7% (active) in the experiment with NCI-H460 lung; -51.2% (active) in the experiment with NCI-H522 lung. Also, the growth with A549/ATCC NSCLC was 12.8% (inactive); in the experiment with 786-0 renal, 52.4% (inactive); with COLO 205 colon, 24.1% (inactive); with DU-145 prostate, 20.7% (inactive).
Regarding `O=C1/C(=C/c2ccc([N+](=O)[O-])o2)Oc2ccccc21`, the growth is -8.25% (active) in the experiment on NCI-H23 lung; 23.9% (inactive) in the experiment with NCI-H226 lung; 91.6% (inactive) in the experiment on NCI-H322M lung; 62.2% (inactive) in the experiment on HOP-62 NSCLC; 31.8% (inactive) in the experiment on NCI-H460 lung; -79.6% (active) with NCI-H522 lung. Moreover, the growth in the experiment with A549/ATCC NSCLC is 62.5% (inactive); in the experiment with 786-0 renal it was -38.5% (active); with COLO 205 colon, -66% (active); with DU-145 prostate, -8.6% (active).
In the case of `Nc1ccc2c(c1)C1(CCC2)NC(=O)NC1=O` (stereo not given), the growth in the experiment on NCI-H23 lung is 103% (inactive); in the experiment with NCI-H226 lung, 92.1% (inactive); in the experiment on NCI-H322M lung, 103% (inactive); in the experiment on HOP-62 NSCLC it was 101% (inactive); in the experiment with NCI-H460 lung it was 103% (inactive); with NCI-H522 lung, 98.6% (inactive). Further, the growth in the experiment with A549/ATCC NSCLC is 99.5% (inactive); with 786-0 renal, 100% (inactive); in the experiment with COLO 205 colon, 105% (inactive); in the experiment on DU-145 prostate, 114% (inactive).
As to `Cc1cccc2c(NCCN(C)C)c3cccc(C(=O)NCCN(C)C)c3nc12`, the growth in the experiment on NCI-H23 lung is 6.76% (active); in the experiment on NCI-H226 lung it was 22.4% (inactive); in the experiment with NCI-H322M lung, -5.21% (active); with HOP-62 NSCLC, 4.88% (active); in the experiment on NCI-H460 lung, -13.2% (active); in the experiment with NCI-H522 lung, -43.7% (active). The growth is 16.2% (inactive) in the experiment with A549/ATCC NSCLC, 14.5% (inactive) in the experiment on 786-0 renal, 0.559% (active) with COLO 205 colon and -20.1% (active) with DU-145 prostate.
For the compound `COc1ccc(-c2nn(-c3cccc(NC(=O)Nc4ccc(Cl)c(C(F)(F)F)c4)c3)cc2-c2ccncc2)cc1Cl`, the growth in the experiment on NCI-H23 lung was 9.49% (active); with NCI-H226 lung, 22.4% (inactive); in the experiment with NCI-H322M lung it was 19.1% (inactive); in the experiment on HOP-62 NSCLC, 25.2% (inactive); in the experiment with NCI-H460 lung, 1.08% (active); in the experiment on NCI-H522 lung, -8.34% (active). Also, the growth in the experiment on A549/ATCC NSCLC was 8.45% (active); with 786-0 renal, 19% (inactive); with COLO 205 colon, -33.3% (active); in the experiment on DU-145 prostate it was 22.7% (inactive).
With `O=[N+]([O-])c1ccc(N/N=C/c2cccc3ccccc23)nc1`, the growth in the experiment on NCI-H23 lung was 102% (inactive); in the experiment on NCI-H226 lung, 121% (inactive); in the experiment on NCI-H322M lung, 105% (inactive); in the experiment with HOP-62 NSCLC, 110% (inactive); in the experiment on NCI-H460 lung it was 117% (inactive); in the experiment on NCI-H522 lung it was 84.8% (inactive). The growth is 92.4% (inactive) with A549/ATCC NSCLC, 99.2% (inactive) in the experiment on 786-0 renal, 102% (inactive) in the experiment on COLO 205 colon and 124% (inactive) in the experiment on DU-145 prostate.
As for `CCOC(=O)C1CCc2c(ccc3ccccc23)N1CCC#N` (stereo not given), the growth is 89.7% (inactive) in the experiment with NCI-H23 lung; 98.7% (inactive) with NCI-H226 lung; 85.7% (inactive) in the experiment on NCI-H322M lung; 101% (inactive) in the experiment on HOP-62 NSCLC; 109% (inactive) in the experiment with NCI-H460 lung; 93.3% (inactive) with NCI-H522 lung. The growth is 104% (inactive) with A549/ATCC NSCLC, 100% (inactive) in the experiment on 786-0 renal, 119% (inactive) with COLO 205 colon and 111% (inactive) in the experiment on DU-145 prostate.
Turning to `Cc1ccc(NC(=O)Nc2nc3ccccc3s2)cc1NC(=O)Nc1nc2ccccc2s1`, the growth in the experiment with NCI-H23 lung is 89.5% (inactive); in the experiment with NCI-H226 lung it was 90% (inactive); with NCI-H322M lung it was 97.6% (inactive); with HOP-62 NSCLC, 88.3% (inactive); in the experiment on NCI-H460 lung, 88.5% (inactive); with NCI-H522 lung it was -33.8% (active). The growth with A549/ATCC NSCLC was 42.5% (inactive); in the experiment on 786-0 renal it was 97.1% (inactive); in the experiment on COLO 205 colon, 80.6% (inactive); in the experiment on DU-145 prostate it was 107% (inactive).
Turning to `CC/C(=C(/c1ccc(OCCN(C)C)cc1)c1ccc(OC(=O)CCCCC(=O)c2c(C)[nH]c(/C=C3\N=C(c4ccc[nH]4)C=C3OC)c2C)cc1)c1ccccc1`, the growth with NCI-H23 lung was 86.7% (inactive); with NCI-H226 lung it was 54.4% (inactive); in the experiment with NCI-H322M lung, 72.2% (inactive); in the experiment with HOP-62 NSCLC, 77.9% (inactive); in the experiment with NCI-H460 lung, 61.2% (inactive); in the experiment on NCI-H522 lung, 4.55% (active). For the same compound, the growth is 52.4% (inactive) with A549/ATCC NSCLC, 67.4% (inactive) in the experiment with 786-0 renal, 72% (inactive) in the experiment on COLO 205 colon and 34.2% (inactive) in the experiment on DU-145 prostate.
As to `O=C(O)C(SC(C(=O)O)c1ccccc1)c1ccccc1` (stereo not given), the growth in the experiment with NCI-H23 lung is 99.8% (inactive); in the experiment on NCI-H226 lung, 95.9% (inactive); in the experiment with NCI-H322M lung, 118% (inactive); in the experiment with HOP-62 NSCLC it was 107% (inactive); in the experiment on NCI-H460 lung it was 110% (inactive); in the experiment on NCI-H522 lung it was 108% (inactive). For the same compound, the growth is 103% (inactive) in the experiment with A549/ATCC NSCLC, 103% (inactive) with 786-0 renal, 113% (inactive) with COLO 205 colon and 104% (inactive) with DU-145 prostate.
Take `Cc1cn(C2CCCCO2)c(=O)nc1NO` (stereo not given): the growth in the experiment with NCI-H23 lung is 93.4% (inactive); with NCI-H226 lung it was 115% (inactive); in the experiment on NCI-H322M lung it was 110% (inactive); in the experiment with HOP-62 NSCLC, 110% (inactive); in the experiment with NCI-H460 lung it was 107% (inactive); in the experiment on NCI-H522 lung, 104% (inactive). For the same compound, the growth was 104% (inactive) with A549/ATCC NSCLC, 103% (inactive) in the experiment on 786-0 renal, 120% (inactive) with COLO 205 colon and 113% (inactive) in the experiment with DU-145 prostate.
In the case of `Cc1cc(Cc2cc(C)c(O)c(C)c2)cc(C)c1O`, the growth is 74.1% (inactive) in the experiment with NCI-H23 lung; 96.6% (inactive) in the experiment with NCI-H226 lung; 68.2% (inactive) with NCI-H322M lung; 49.8% (inactive) in the experiment with HOP-62 NSCLC; 29.1% (inactive) with NCI-H460 lung; 28.5% (inactive) with NCI-H522 lung. Besides, the growth in the experiment with A549/ATCC NSCLC is 36.8% (inactive); in the experiment with 786-0 renal, 56.2% (inactive); with COLO 205 colon, 104% (inactive); with DU-145 prostate, 78.3% (inactive).

The values are drawn from PubChem BioAssay (NCI).
